Consider 25 compounds from PubChem BioAssay AID1159606 (Sanford-Burnham Center for Chemical Genomics, 2016).

Molecules are shown by their SMILES. Out of some 360,000 compounds screened, about 7,300 (2%) were called active. Cut-off read from the data, not from the text of the source: active = inhibition above about 50%; inactive = the rest. The sample as a whole holds a higher share of actives than the screen did.

As a reminder, the inhibition is the drop in the measured response relative to a control, in per cent.

A short description of the assay: inhibitors of TWEAK-Fn14 signaling, primary screen, luciferase reporter cells, uHTS (AID 1159606). The note with it: TWEAK-stimulated Fn14 reporter cells, luciferase luminescence, 8 h; at 10 µM; hits give high values. (In a reporter assay the amount or activity of a reporter protein is the signal.)
Regarding `CSc1nnc(CNC(=O)c2ccccc2)n1-c1ccc(F)cc1`, the inhibition is 23.6% (inactive). With `COc1ccc(NC(=O)CCCC(=O)c2ccccc2)cc1`, the inhibition is -22.6% (inactive). The result for `CCCCN1C(=O)C(CC(=O)NCc2cccs2)CC(C(=O)N2CCCCCC2)=C1C` (stereo not given) reads -6.58% (inactive).

In the case of `O=C(COC(=O)C1CCN(S(=O)(=O)c2ccc3c(c2)OCCO3)CC1)Nc1ccccc1OC(F)F`, the inhibition was -22.5% (inactive). Take `COc1cccc(CC2(CO)CCCN(CC3=Cc4cc(OC)ccc4OC3)C2)c1` (stereo not given): the inhibition is 37.8% (inactive). Take `CCCCCc1c(Cc2ccccc2)ncn1CCc1ccccc1OC`: the inhibition was 24.1% (inactive). On to `COc1ccc(NC(=S)NC2CCS(=O)(=O)C2)cc1` (stereo not given), for which the inhibition is -0.47% (inactive). As to `O=C(NCCOc1ccccc1)c1ccccc1`, the inhibition is 54.9% (active).

`N#Cc1cccc(NC(=O)COC(=O)c2ccccc2C(=O)c2ccc(Cl)c([N+](=O)[O-])c2)c1`: the inhibition was 99.5% (active). The result for `CC1Cc2ccccc2N1S(=O)(=O)c1c(N)n(C)c(=O)n(C)c1=O` (stereo not given) reads -4.11% (inactive). With `O=C(Nc1cccc(S(=O)(=O)N2CCCC2)c1)c1cncc(Br)c1`, the inhibition is 13.2% (inactive).

Take `CN(C)c1nc(N)nc(CSc2nnnn2-c2cccc3ccccc23)n1`: the inhibition is -0.11% (inactive). As for `Oc1ccc2nc(Cc3ccccc3)[nH]c2c1`, the inhibition was -12.2% (inactive).

For `O=C1c2ccncc2C(=O)N1C1CCCCC1`, the inhibition was -3.74% (inactive). In the case of `Cc1c(Cl)cccc1NC(=O)Nc1ccc(C(=O)N2CCCC2)cc1`, the inhibition is 5.68% (inactive).

With `Cc1cccc(NC(=O)c2nc(S(=O)(=O)Cc3ccccc3)ncc2Cl)c1`, the inhibition was 75.7% (active).

For `O=C(CCCC(=O)N(CC(=O)NC1CCCC1)Cc1ccccc1Cl)Nc1ccccn1`, the inhibition is 5.53% (inactive).

`Cc1ccc2cc3cc(C(=O)N4CCCCCC4)oc3nc2c1`: the inhibition is 50.1% (active). The result for `O=C(/C=C/NCc1ccc(F)cc1)c1ccccc1` reads -22.1% (inactive). The same measure for `CCCC(C)C(=O)Nc1ccc(NC(C)=O)cc1` (stereo not given): -11.6% (inactive); for `Cc1ccc(-n2c(SCC(=O)NCc3ccc4c(c3)OCO4)nnc2-c2cccnc2)c(C)c1`: -9.21% (inactive). In the case of `Cc1noc(C)c1COC(=O)Cn1c(C)nc2ccccc21`, the inhibition is -13% (inactive). In the case of `O=C(/C=C\c1cn(-c2ccccc2)nc1-c1cccs1)N1CCOCC1`, the inhibition is 98.4% (active). As to `CCc1cccc(CC)c1NC(=O)COc1ccccc1C(=O)c1cc(C#N)c(=O)n(C2CCCCC2)c1`, the inhibition was 19.8% (inactive). The result for `COc1ccc(Nc2cc(=O)oc3ccccc23)cc1` reads 12.8% (inactive).
